In PubChem BioAssay AID504840 (Johns Hopkins Ion Channel Center, 2011):
About 890 (59%) of roughly 1,500 compounds were called active.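 The calls were made as follows: active = inhibition of the choline-evoked signal at any tested dose together with a fitted dose-response curve; inactive = no inhibition at any dose or no curve.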 The set was probably picked from earlier hits. A selection follows. Entries with a potency or affinity are not part of this list.

biological target: High affinity choline transporter 1 (Homo sapiens) (UniProt Q9GZV3); test: human choline transporter blockers, potency – cell-based, 5-point CRC, membrane potential dye, dose response (AID 504840); conditions: HEK293-CHT, choline-induced depolarization, CHT with LV-to-AA double alanine mutation; series mostly up to 37 µM
Sequence (Q9GZV3 whole entry, looked up): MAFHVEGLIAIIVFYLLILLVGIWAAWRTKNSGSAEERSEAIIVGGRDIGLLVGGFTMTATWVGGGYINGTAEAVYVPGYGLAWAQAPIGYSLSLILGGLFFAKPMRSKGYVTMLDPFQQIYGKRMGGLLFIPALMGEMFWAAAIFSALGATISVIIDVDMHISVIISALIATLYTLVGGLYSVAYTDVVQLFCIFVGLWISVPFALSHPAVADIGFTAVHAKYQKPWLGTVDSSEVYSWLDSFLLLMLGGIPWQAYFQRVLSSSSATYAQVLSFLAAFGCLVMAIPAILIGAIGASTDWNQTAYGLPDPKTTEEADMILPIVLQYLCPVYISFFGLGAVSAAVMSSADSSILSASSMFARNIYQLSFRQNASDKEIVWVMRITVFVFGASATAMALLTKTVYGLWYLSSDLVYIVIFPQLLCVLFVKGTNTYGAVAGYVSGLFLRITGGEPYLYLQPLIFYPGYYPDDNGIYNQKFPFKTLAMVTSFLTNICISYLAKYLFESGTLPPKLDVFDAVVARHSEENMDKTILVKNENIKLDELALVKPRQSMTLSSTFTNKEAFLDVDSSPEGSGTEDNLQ

outcome, inactive:
OCC1OC(n2cnc3c(NC4CCCCC4)ncnc32)C(O)C1O (configuration not stated)
CC(=O)c1ccc(Nc2nc(NCCO)nc(OC(C(F)(F)F)C(F)(F)F)n2)cc1
CC1CCN(CCCNC(=O)CN2C(=O)CSc3ccc(S(=O)(=O)N4CCCCC4)cc32)CC1
CCCCN(C)CCNC(=O)CN1C(=O)CSc2ccc(S(=O)(=O)N3CCCC3)cc21
Cc1ccc(-c2csc3ncnc(N4CCN(C)CC4)c23)cc1C
Cc1ccc(-c2csc3ncnc(-n4cnc5ccccc54)c23)cc1
Cc1ccc(-c2csc3ncnc(-n4nnc5ccccc54)c23)cc1
O=C(O)CCN1C(=O)CC(N2C(=O)/C(=C/c3ccc(Cl)cc3)SC2=S)C1=O (configuration not stated)
COc1ccc(-c2csc3ncnc(NCCCO)c23)cc1
CCCNC(=O)N1CCCC(C(=O)c2cccc(Cl)c2)C1 (configuration not stated)
Cc1cc(O)ccc1NS(=O)(=O)c1ccc2c3c(cccc13)C(=O)N2
CCOC(=O)Cc1csc(N/C(=N/S(=O)(=O)c2ccc(F)cc2F)c2ccccc2)n1
CC1Cc2ccccc2N1C(=O)COC(=O)c1ccc(O)cc1 (configuration not stated)
CC[C@H](CO)Nc1nc(Nc2cccc(Cl)c2)c2ncn(C(C)C)c2n1
COc1cc2c(cc1OC)/C(=C/C(=O)c1ccccc1F)NCC2
CCCCCn1c(=O)c(F)cn(Cc2ccc(OC)c([N+](=O)[O-])c2)c1=O
Cn1c(-c2ccccc2)cnc1SCc1nc2ccccc2c(=O)[nH]1
N#Cc1ccccc1COC(=O)c1cccnc1N
CC1=C(C(=O)NC(C)C)C2(CCC(C)CC2)OC1=O (configuration not stated)
CCOc1ccc(/C=C2\SC(=S)N(NS(=O)(=O)c3ccc(C)cc3)C2=O)cc1OC
O=C1/C(=C/c2ccc(F)cc2)SC(=S)N1NS(=O)(=O)c1ccccc1
COc1ccc(/C=C2/SC(=S)N(NS(=O)(=O)c3ccccc3)C2=O)cc1
COc1cc(C=O)ccc1OCCOCCOc1ccccc1Cl
Cc1ccc(C(=O)Nc2cccc(C(F)(F)F)c2)cc1NC(=O)c1csc(-c2ccncc2)n1
Cc1ccc(NC(=O)COC(=O)CN2C(=O)COc3ccccc32)cc1
CCOc1ncccc1C(=O)NCC1COc2ccccc2O1 (configuration not stated)
CC1(C)CC2CC(C)(CN2C(=O)CCCN2C(=O)c3ccccc3C2=O)C1 (configuration not stated)
CCOc1cccc(-c2nn(-c3ccccc3)cc2/C=C(/C#N)C(=O)NCCCn2ccnc2)c1
O=C(O)c1ccc(N/N=C/c2cn(-c3ccccc3)nc2-c2cccs2)cc1
Cc1c(CCC(=O)NCCCn2ccnc2)c(=O)oc2c(C)c3occ(C(C)(C)C)c3cc12
Cc1ccc2nc(-c3ccccc3)cc(C(=O)NCCCn3ccnc3)c2c1
COc1ccc(/C(O)=C2/C(=O)C(=O)N(c3ccccn3)C2c2cccc(Cl)c2)cc1 (configuration not stated)
O=C(NC1CC1)C1=C[C@H](c2csc3ccccc23)C[C@H](OCc2ccc(CO)cc2)O1
O=C(Nc1ccc(OCc2ccccc2)cc1)Nc1ccccc1C(=O)NCCCN1CCOCC1
O=C(Nc1ccccc1C(=O)NCCCn1ccnc1)c1ccc(Cl)cc1Cl
CSc1ccccc1C(=O)NCCS(=O)(=O)N1CCN(c2ccc(F)cc2)CC1
C=CCn1c(SC2CCOC2=O)nc2scc(C3CC3)c2c1=O (configuration not stated)
COc1ccc(OCC(=O)NC(=S)Nc2ccccc2F)cc1
CN(C)CCOC(=O)Cc1ccc(Cl)cc1
CN(Cc1ccccc1)C(=O)COC(=O)COc1ccc(C#N)cc1
Cc1sc2nc(SCCN(C)C)n(-c3ccccc3)c(=O)c2c1-c1ccc(F)cc1
CCCCOc1cccc(C(=O)NNC(=S)NC2CCCCC2)c1
Oc1ccc(Oc2ncc(Cl)cc2Cl)cc1
O=C(C[n+]1cccc2ccccc21)c1ccc(Cl)cc1
CC(C)Cc1csc(NC(=O)c2ccc(Br)cc2)c1C(=O)O
CSCCC(NC(=O)c1ccccc1)C(=O)Nc1ccc(C)cc1 (configuration not stated)
CC(C)c1c(C(=O)N/N=C/c2cccc(OCc3ccc(F)cc3)c2)nnn1-c1nonc1N
CCCOP(=O)(c1ccc(N(C)C)cc1)C(O)c1ccc(Br)cc1 (configuration not stated)
O=C(NNS(=O)(=O)c1ccc([N+](=O)[O-])cc1)c1ccc2ccccc2c1O
CCN1CCN(CC(=O)Nc2ccc(S(=O)(=O)N3C(C)CCCC3C)cc2)CC1 (configuration not stated)
O=C(CCN1C(=O)/C(=C\c2cccc(Br)c2)SC1=S)NCCCN1CCOCC1
S=c1nc(-c2ccco2)[nH][nH]1
O=C(NC(=S)NNC(=O)[C@H]1C[C@@H]1c1ccccc1)c1cccc(F)c1
CCCN1CCN(C(=S)Nc2ccc3nc(N4CCN(CC)CC4)cc(C)c3c2)CC1
Cc1csc2c(N3CCN(C(=S)Nc4ccc(C(F)(F)F)cc4)CC3)ncnc12
CCN1CCN(c2cc(C)c3cc(NC(=S)N4CCC5(CC4)OCCO5)ccc3n2)CC1
O=c1c2c(C(F)(F)F)cc(C(F)(F)F)nc2[nH]n1-c1ccccc1
CCCCCc1cc(=O)oc2c(C(CCN(CC)CC)c3cc(OC)c(OC)c(OC)c3)c(OC)cc(OC)c12 (configuration not stated)
CCN(CC)CCCN(C(=O)c1ccc(OC)cc1)c1nc(-c2ccc(OC)cc2)cs1
CSC(SC)=C(C#N)C(=O)c1ccccc1
COc1cccc(C(=O)NN/C(C)=C/C(=O)C(F)(F)C(F)(F)C(F)(F)F)c1
O=C1ON=C(c2ccccc2)/C1=C/c1ccco1
C/C(Cl)=C\Cn1c(O)c(N=O)c2ccccc21
CCc1ccc(S(=O)(=O)c2n[nH]n3c2nc(=O)c2ccccc23)cc1
CC(NS(=O)(=O)OCC(Cl)(Cl)Cl)c1ccc(Br)cc1 (configuration not stated)
COc1ccc(S(=O)(=O)N2CCN(CCc3ccccc3)CC2)c(OC)c1
O=C1CCN(CCc2ccccc2)CCN1CCSc1ccccc1
O=S(=O)(c1ccc(F)c(F)c1)N1CCN(CCc2ccccc2)CC1
CC(C)(C)Nc1nc(Cl)nc(N(C#N)CN2C(=O)c3ccccc3S2(=O)=O)n1
Cc1ccc(SC(CC(=O)c2ccc(C(C)(C)C)cc2)C(=O)O)cc1 (configuration not stated)
COc1ccc(N(CCCN2C(=O)c3cccc4cccc(c34)C2=O)C(=O)c2ccncc2)cc1
O=C(O)c1ccc(/C=C2\SC(=S)N(NC(=O)c3ccc(Br)cc3)C2=O)cc1
O=C(NN1C(=O)/C(=C/c2cccc(O)c2)SC1=S)c1ccccc1O
CC1CC(C)(C)N(C(=O)CN2C(=O)c3ccccc3C2=O)c2ccccc21 (configuration not stated)
Oc1c(Br)cc(/C=N/NC(=S)NCc2ccco2)cc1Br
COc1ccc(OCC(=O)N/N=C/C=C/c2ccccc2)cc1
COc1ccc(C(=O)NNC(=S)NC(=O)c2ccccc2)cc1
CCCOc1ccc(C(=O)NNC(=S)NC(=O)c2ccccc2)cc1
CC(C)(C)N/N=C/c1cc(Cl)cc([N+](=O)[O-])c1O
CCOC(=O)c1ccc2c(c1)[nH]c(=S)n2CC
CCCCn1c(=O)n(Cc2cccc(F)c2)c(=O)c2c1ncn2Cc1ccco1
N#Cc1nc(Cc2cccc3ccccc23)oc1N1CCOCC1
O=C(Cn1ncc2c3ccccc3n(Cc3ccccc3)c2c1=O)NCCCN1CCOCC1
Oc1cccc(-n2nnnc2SCc2ccccc2F)c1
Cc1ccccc1-n1nnnc1Sc1nnnn1-c1ccccc1
COc1ccc(Cl)cc1NC(=O)C[n+]1cccc(C)c1
C=Cn1cc[n+](CC(=O)c2ccc(Cl)c(Cl)c2)c1
C=Cn1cc[n+](CC(=O)c2ccc(Cl)cc2)c1
O=[N+]([O-])c1cc([N+](=O)[O-])c2c(=Nc3ccccc3)n(-c3ccccc3)n(O)c2c1
CCCNC(=O)c1ccc(COc2ccc(C)cc2)o1
CC1CCC(NC(=O)c2ccc(CS(=O)(=O)Cc3ccccc3F)o2)CC1 (configuration not stated)
Cc1ccc(C(=O)CCC(=O)NC2CCCC(C)C2C)cc1 (configuration not stated)
Cc1ccccc1OC(C)C(=O)Nc1ccc(S(=O)(=O)Nc2nccs2)cc1 (configuration not stated)
CCC(Oc1ccc(C)cc1)C(=O)Nc1ccc(S(=O)(=O)Nc2nccs2)cc1 (configuration not stated)
CC(NCc1ccc(F)cc1)C(=O)Nc1cc(S(=O)(=O)N2CCCCC2)ccc1Cl (configuration not stated)
O=C(Nc1ccccc1OC(F)F)c1cccc(S(=O)(=O)N2CCCC2)c1
Cc1cc(C)n2nc(SCc3cccc(S(=O)(=O)N(C)C)c3)nc2n1
CSc1ccc(C(=O)C2CCCN(C(=O)c3nonc3C)C2)cc1 (configuration not stated)
CCOC(=O)C1CCCN(C(=O)Cc2c(F)cccc2Cl)C1 (configuration not stated)
Cc1ccc(SCC2(O)CCN(C(=O)c3ccc(Cl)cc3)CC2)cc1
O=C(Cc1ccccc1F)c1ccc(O)cc1O
O=c1c2ccccc2nc(-c2ccccc2)n1Cc1ccco1
Cc1sc(NC(=O)c2ccco2)nc1-c1ccccc1
CC1CCCCN1C(=O)c1ccc(C(=O)Nc2ccc(F)cc2)cc1 (configuration not stated)
O=C(CCc1ccccc1)NNC(=S)NC(=O)c1ccc(Cl)cc1
COc1cccc(N2C(=O)N(c3ccccc3)C3CS(=O)(=O)CC32)c1 (configuration not stated)
CCCCCn1c(=O)[nH]c2cc(C(=O)NCCCN3CCCCC3CC)ccc2c1=O (configuration not stated)
